# Measurements: PubChem BioAssay (NCI)
# Where “and” joins values, the source holds several entries; their conditions need not be identical. Identical values can stand only once. This is part of a sample that, as a whole, favours compounds with a hit. Of some 79,000 tested, about 15% had one in any assay. Some structures have more than one record in an assay (separate samples or runs), and their calls can disagree. Calls of active or inactive are those of the source. Cut-off read from the data, not from the text of the source: active = growth inhibition above about 70%; inactive = the rest.
# Assay: NCI Yeast Anticancer Drug Screen. Data for the sgs1 mgt1 strain (AID 161);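 note: 0% = growth of cultures given vehicle only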
# Settings: S. cerevisiae sgs1 mgt1 strain, at 50.0 µM, stronger effect = higher value
# Procedure, shortened: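 Genetically altered yeast, compound exposure, growth inhibition relative to vehicle.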
row,SMILES,growth inhibition
1,O=C1/C(=C/c2ccccc2)CCCC1CN1CCCCC1 (centres undefined),85.7% (active)
2,C#CCN(Cc1ccc2nc(N)[nH]c(=O)c2c1)c1ccc(C(=O)NC(CCC(=O)O)C(=O)O)cc1 (centres undefined),67.4% (inactive) and 35.9% (inactive)
3,CCOC1(c2cccc([N+](=O)[O-])c2)c2ccccc2Oc2ccccc21,57.6% (inactive)
4,O=C(O)CNC(=S)Nc1ccccc1,5.2% (inactive) and 64.6% (inactive)
5,N/C(=N/N=C/c1cc(Br)cc(Br)c1O)NO,97.8% (active)
6,C[Si](C)(C)/C=C/CCNC(C#N)c1ccccc1 (centres undefined),92.7% (active)
7,CCCCCCCCCCCCCCCCOP(=O)(O)OCC(N)C(=O)O (centres undefined),98.8% (active)
8,CC1=C(C(=O)NCc2ccccc2)C(c2ccccc2)C(C(=O)NCc2ccccc2)=C(C)N1,70.7% (active)
9,O=[N+]([O-])c1cc(S(=O)(=O)Nc2ccccc2)ccc1Nc1ccccc1,85.5% (active)
10,COc1cc2ccnc(-c3c4ccccc4c(N)c4c(OC)c(OC)ccc34)c2cc1OC,-13.9% (inactive)
11,CCOC(=O)C(Br)C(Br)c1ccccc1Cl (centres undefined),99.8% (active)
12,CCOC(=O)C1=C(C)NC(C)=C(C(=O)OCCNC(=O)c2ccc(N=[N+]=[N-])cc2)C1c1ccccc1C(F)(F)F (centres undefined),9.9% (inactive)
13,Cc1cc(C)c(NC(=S)NC(=O)c2ccccc2)cc1C,25.3% (inactive)
14,CNCCCNc1c2ccccc2nc2cccc([N+](=O)[O-])c12,91.2% (active)
15,COc1c(O)c(C=O)c(Br)c(C=O)c1O,99% (active)
16,Cc1c(C)c(C)c(CSC(=N)N)c(C)c1C,93.3% (active)
17,O=C(CSC(=S)N1CCCCC1)Nc1nc2c(s1)CCCC2,86% (active)
18,CNC(=O)OCc1c(COC(=O)NC)c(-c2ccc(Cl)cc2)n2c1CCC2,57.5% (inactive)
19,CC(=O)OC1CC2C(C)(C)C(=O)C=C[C@]2(C)C2CCC3(C)C(=CCC3[C@H](CO)C[C@H](O)C(=O)C(C)(C)O)[C@]12C (some centres undefined),88.8% (active)
20,CCCCCCOC(=O)NCCOC(=O)Nc1ccccc1,20.2% (inactive)

row,SMILES,growth inhibition
1,C[C](C)(C)[Ge]([O][Ge]([c]1ccccc1)[c]1ccccc1)([O][Ge]([c]1ccccc1)[c]1ccccc1)[C](C)(C)C,61.6% (inactive)
2,CCc1c(Cl)c(C)cc(O)c1Cl,86.2% (active)
3,Cc1nc(Nc2ccccc2[N+](=O)[O-])sc1C(=O)CC(=O)C(=O)Nc1c(C(C)C)cccc1C(C)C,34% (inactive)
4,O=[N+]([O-])c1cccc2nc3ccccc3c(NCCCn3ccnc3[N+](=O)[O-])c12,85% (active)
5,CCCCCCC(O)CNCc1ccnc2ccc(OC)cc12 (centres undefined),83.5% (active)
6,Cc1c2cccc(Sc3ccccc3)c2c2c3c(cccc13)[S+](c1ccccc1)C2 (centres undefined),94.2% (active)
7,C=C1CCC(O)C/C1=C/C=C1\CCCC2(C)C1CCC2C(C)CCCC(C)C (centres undefined),54.9% (inactive)
8,NC1=NNC2(C(N)=N1)c1ccccc1-c1ccccc12,64.5% (inactive)
9,COc1cc2cc3c4cc(OC)c(OC)cc4cc[n+]3c(C)c2cc1OC,36.6% (inactive)
10,COC(=O)NC1C(C)OC(OC2C/C=C(/C)C3C=CC4C(OC5CC(OC6CC(O)C(OC7CC(O)C(OC)C(C)O7)C(C)O6)C(O)C(C)O5)C(C)CC(C)C4C3(C)/C(O)=C3\C(=O)OC4(CC(C)C(CO)=CC4/C=C\2C)C3=O)CC1(C)[N+](=O)[O-] (centres undefined),9.1% (inactive)
11,O=C1CSC(c2cccc(Cl)c2)N1c1ccc(-c2ccc(-n3c(-c4ccccc4)nc4ccccc4c3=O)cc2)cc1 (centres undefined),43.2% (inactive)
12,CCOC(=O)C(C(=O)OCC)=P(c1ccccc1)(c1ccccc1)c1ccccc1,47% (inactive)
13,COc1ccc(N=CN(C)C)c(C)c1,93.5% (active)
14,Cc1cc(S(=O)(=O)Nc2nnc3cnc4ccccc4n23)c(S)cc1Cl,-11.9% (inactive)
15,O=C(Oc1ccc2c(c1)CN(Cc1ccccc1)CO2)c1ccccc1,77.2% (active)
16,CN(C)[C@@H]1C(=O)C(C(N)=O)=C(O)[C@@]2(O)C(=O)C3=C(O)c4c(O)cccc4C[C@H]3C[C@@H]12,91% (active)
17,O=[N+]([O-])c1ccc2c(c1)/C(=N/N=C1c3ccccc3Cc3ccccc31)c1cc([N+](=O)[O-])cc([N+](=O)[O-])c1-2,89.2% (active)
18,Cc1nc2c(Br)cc(Br)cc2c(=O)n1-c1ccccc1NC1OCC(O)C(O)C1O (centres undefined),88.5% (active) and 61.5% (inactive)
19,Cc1cc(N(CCOS(C)(=O)=O)CCOS(C)(=O)=O)ccc1C=Nc1ccc(-c2nc(Cc3ccccc3)sc2C)cc1,85.5% (active) and 85.9% (active)
